From PubChem BioAssay
Compounds with a hit are over-represented: about 2.7% of the library has one in this group of screens.
CF NFkB block: cystic fibrosis NF-kB activation inhibition; KKLEB NF-kB-GFP reporter, PAF-induced, GFP fluorescence overnight; inhibition, % at 5 µM; 360,000 tested, 0.86% active; AID 588850;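 active = at least 50% inhibition at 5 µM, scaled per plate between neutral and stimulator controls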;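 note: PAF is a Pseudomonas aeruginosa culture filtrate used as stimulus; plate controls were PAF-stimulated DMSO wells for no effect and unstimulated DMSO wells for full effect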
KKLEB cytotox: CF airway cell cytotoxicity counter-screen | KKLEB CF airway cells viability, ATPlite luminescence, overnight; active compounds read low; cells stimulated with P. aeruginosa culture filtrate | 360,000 tested, 0.36% active | activity change (cytotoxicity), % at 5 µM;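 active = corrected activity change at or below -50% at 5 µM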
MITF TRPM1 inh: inhibitors of MITF-driven TRPM1 promoter in melanoma cells | AID 488899 | 330,000 tested, 0.83% active | SK-MEL-5 TRPM1 promoter luciferase, 24 h | inhibition, % at 12.5 µM;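 active = mean inhibition across replicates of 60% or more, whatever share of single replicates reaches that level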
HIF-2a inh: blocks HIF-2a reporter activity; 786-0 RCC cells HIF-2a reporter, luciferase luminescence, overnight; inhibition, % at 18.8 µM; 360,000 tested, 0.72% active;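 active = inhibition of the luminescence signal of 40% or more relative to plate controls, in a single-dose primary screen at 18.75 µM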
Shn3 3UTR inh: inhibitors of Schnurri-3 3'UTR reporter in osteoblasts | Clone20 osteoblast Shn3 3'UTR firefly luciferase, 24 h | inhibition, % at 12.5 µM | 360,000 tested, 0.52% active | AID 588674;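 active = mean inhibition of at least 75% with every replicate also reaching 75%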;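 note: 0% = median of neutral control wells and 100% = pilot-screen positive control compound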
Peg3 prom inh: Peg3 promoter activity inhibition; HeLa PEG-Prom luciferase reporter, luminescence, overnight; inhibition, % at 20 µM; 360,000 tested, 1.7% active;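 active = inhibition of at least 50% at 20 µM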
Starred values were filed as active, the others as inactive; ? = inconclusive; nt = no result given; ! = repeats disagree.

SMILES	CF NFkB block	KKLEB cytotox	MITF TRPM1 inh	HIF-2a inh	Shn3 3UTR inh	Peg3 prom inh
NC(c1ccccc1)c1csc(NC(=O)Nc2ccccc2Oc2ccccc2)n1 (configuration not stated)	23	-25	nt	-16	-9	82*
Cn1nc(C(C)(C)C)c([N+](=O)[O-])c1C(=O)N1CCCCCC1	-43	7	-52	9	-22	-9
CCOc1ccc(C(=O)C(CCC(CN(C)C)C(=O)c2ccc(OCC)cc2)CN(C)C)cc1 (configuration not stated)	96*	-100*	103*	93*	98*	106*
NC(c1csc(NC(=O)Nc2cccc(Cl)c2)n1)C1CCCCC1 (configuration not stated)	32	-12	nt	5	37	92*
O=C1/C(=C/c2cccs2)SC(=S)N1CCCC(=O)N(CCO)c1ccccc1	2	-3	-3	21	1	20
CCN1C(=C(C#N)C#N)C=Cc2cc(C)ccc21	-39	11	-2	17	-17	-8
CC(C)(C)N1C(=O)c2ccc(C(=O)Nc3ccc(-c4nc5ccccc5[nH]4)cc3)cc2C1=O	-2	2	-6	-8	-21	82*
O=C(NCc1ccc(Cl)cc1)c1ccc(CNc2c(N3CCOCC3)c(=O)c2=O)cc1	10	-12	-2	14	-3	5
O=C(N/N=C/c1c[nH]c2ccccc12)c1[nH]c2ccc(Br)cc2c1-c1ccccc1	34	-14	?	31	-45	20
COc1ccc(CNC(=O)C2CCC(CNS(=O)(=O)c3ccc(C)cc3)CC2)cc1 (configuration not stated)	2	6	-2	-3	9	5
COc1cccc2c(C)nc(Nc3nc(CSc4nnc(C)s4)cc(=O)[nH]3)nc12	-5	11	16	14	3	76*
NC(=O)c1oc2ccccc2c1NC(=O)c1ccc([N+](=O)[O-])o1	62*	-24	83*	16	58	109*
COc1ccc2c(C(=O)CCl)c[nH]c2c1	73*	-52*	75*	-32	13	48
COc1cccc(CNC(=O)c2ccc(CS(=O)Cc3ccc(C)cc3)o2)c1 (configuration not stated)	0	-18	5	2	13	4
C=CCN1C(=O)/C(=C/c2ccc(OC(C)=O)c(OCC)c2[N+](=O)[O-])SC1=S	54*	-44	23	-133	-22	-49
c1ccc2c(c1)CCN(c1ncnc3nc[nH]c13)C2	17	-4	nt	0	-3	10
Cc1ccc(C(=O)Nc2nnc(NC(=S)Nc3ccccc3)s2)cc1	65*	-2	-47	-123	-23	-77
CC1CCCC(C)N1CCCNC(=O)Cn1c(=O)c2cccn2c2cccnc21 (configuration not stated)	2	-10	-5	11	-7	-26
CCc1ccc(CNC(=O)C2CCN(S(=O)(=O)N3CCCC3)CC2)cc1	10	5	7	9	6	-7
COc1ccc(N2CCN(C(=O)Cn3ncc4c([nH]c5ccccc54)c3=O)CC2)cc1	43	-9	0	0	0	53*
CC(C)CC(NC(=O)OC(C)(C)C)c1cn([C@@H](Cc2ccc(O)cc2)C(=O)N2CCN(C(=O)OC(C)(C)C)CC2)nn1 (some centres not stated)	-18	5	0	14	-3	3
CCc1nc2c(OCc3ccc(Cl)cc3Cl)cccn2c1N(C)C(=O)c1ccccc1F	3	-13	nt	-46	12	34
Oc1cc(-c2cccnc2)cc2cccnc12	-6	-24	51	2	89*	-1
OCC[C@@H]1C[C@H](O)[C@@H](O)[C@]2(OCc3ccccc32)O1	-15	10	0	8	18	12
Nc1nc(Sc2ccc([N+](=O)[O-])c3nonc23)c2[nH]cnc2n1	-19	-7	82*	38	39	67*
COc1ccc(NC(=O)c2coc(C)c2)cc1	-19	3	nt	-172	-60	-206
Cc1cccc(C(=O)NCC(=O)N2CCOCC2)c1	-9	-3	0	-29	-42	-9
C[C@@H]1CN([C@H](C)CO)C(=O)CCCn2cc(nn2)CO[C@H]1CN(C)S(=O)(=O)c1ccccc1	-16	24	nt	13	-11	3
Cn1cc([N+](=O)[O-])c(C(=O)N2CCN(Cc3ccc4c(c3)OCO4)CC2)n1	1	-7	10	13	4	5
